# Measured values: PubChem BioAssay AID1720 (National Center for Advancing Translational Sciences (NCATS), 2009)
# Some of the results follow. Records with an inconclusive call do not appear. The source made the active and inactive calls. Cut-off read from the data, not from the text of the source: active = inhibition above about 40%; inconclusive = no clear call, values can overlap the other calls; inactive = below about 18%.
# Molecular target: Microtubule-associated protein tau (Homo sapiens) (UniProt P10636)
# Experiment: Sedimentation Assay for Inhibitors of Tau Fibrillization
# Settings: recombinant tau K18 P301L (four-repeat tau fragment), sedimentation SDS-PAGE densitometry; at 100 µM; hits give high values
# Description: NIH Molecular Libraries Probe Production Network [MLPCN] NIH Chemical Genomics Center [NCGC] MLPCN Grant: X01 MH083262-01 Assay Provider: Carlo Ballatore, University of Pennsylvania NCGC Assay Overview: The microtubule-associated protein tau is an abundant protein in the axons of neurons that stabilizes microtubules. With its ability to modulate microtubule dynamics, tau contributes directly or indirectly, to key structural and regulatory cellular functions. Particularly important is the influence tau exerts on axonal transport, which allows signaling molecules, trophic factors and other essential cellular constituents to travel along the axons. […] The ability of compounds to block tau fibrillization was assessed using a sedimentation assay. Unlike tau monomers, tau fibrils readily sediment upon centrifugation. Samples from the tau ThT confirmation assay treated with 100 uM compound (AID 1558) were centrifuged and the amount of tau present in the supernatant and pellet was determined. […]
# NCGC Assay Protocol Summary: Human K18 P301L tau (15 uM) in assay buffer (20 uM heparin, 12.5 uM Thioflavine T, 100 mM sodium acetate pH 7) was centrifuged at 186,000 x g for 30 min and the supernatant removed from the pellet. Pellets were resuspended in a volume equal to the supernatant and equal amounts of supernatants and pellet were analyzed by SDS-PAGE using a 12.5% acrylamide gel. […]
# Microtubule-associated protein tau (Homo sapiens), sequence (P10636 561-689 P618L limits assumed): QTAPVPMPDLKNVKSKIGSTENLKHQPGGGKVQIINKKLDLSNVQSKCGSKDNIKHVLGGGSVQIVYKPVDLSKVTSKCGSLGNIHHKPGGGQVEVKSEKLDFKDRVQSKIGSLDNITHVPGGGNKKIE
row,SMILES,inhibition
1,CCN(CC)c1ccc2oc(=O)c(C)nc2c1,59% (active)
2,CC(=O)Nc1sc(C)c2cnn(-c3ccccc3)c(=O)c12,5% (inactive)
